Measured values published in PubChem BioAssay (NCI).
The panel holds about 83,000 compounds, 20% with a hit somewhere; the sample as a whole holds those more often.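 Compound tested at a single concentration for 48 hours in 96-well plates; a percent growth value below 10 was scored as active.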 A number with no mark means an inactive call. Active and inactive are the calls of the source.

How the values were obtained:
Test in all cases: NCI-60 one-dose screen, 48 h (100 = growth as untreated, 0 = no growth, -100 = all killed)
Settings in all cases: 10 µM unless noted
[1] = tested on: NCI-H23 lung
[2] = tested on: NCI-H226 lung
[3] = tested on: NCI-H322M lung
[4] = tested on: HOP-62 NSCLC
[5] = tested on: NCI-H460 lung
[6] = tested on: HOP-92 NSCLC
[7] = tested on: NCI-H522 lung
[8] = tested on: A549/ATCC NSCLC
[9] = tested on: 786-0 renal
[10] = tested on: COLO 205 colon

Structure (SMILES)	growth [1]	growth [2]	growth [3]	growth [4]	growth [5]	growth [6]	growth [7]	growth [8]	growth [9]	growth [10]
CC1=C(C)C(=O)C(Nc2cccc(C(=O)OC(C)(C)C)c2)=C(Br)C1=O	85.9%	86.5%	91.1%	92.6%	99.7%	-32.5% (active)	67.4%	95.6%	96.2%	114%
COC(=O)CCC/C=C\C[C@H]1C=CC(=O)/C1=C/C[C@@H](O)CCc1cccc(C(F)(F)F)c1	-13.7% (active)	-48.4% (active)	-14.3% (active)	-47.3% (active)	-41.8% (active)	-37.1% (active)	-75.1% (active)	-24.2% (active)	-61.1% (active)	-49.3% (active)
CN(C)c1ccc(/C=N\Nc2cc(=O)[nH]c3ccc(Cl)cc23)cc1	82.8%	75%	99.2%	91.8%	102%	82.2%	86.1%	96.6%	102%	112%
COc1ccc(-c2nc3sc(-c4ccccc4)cn3n2)cc1	72%	76.3%	85.8%	50.5%	34.9%	67.6%	29.6%	50.8%	88%	36.7%
C=C1C(=O)O[C@H]2[C@H]1CC/C(COC(=O)NCCOCCOCC(=O)Nc1ccc(OC)c(C(N)=O)c1O)=C\CC[C@@]1(C)O[C@@H]21	78.5%	89.8%	96.9%	84%	95.8%	24.2%	-11% (active)	84.1%	62.1%	8% (active)
O=C(CCc1nnc(-c2c(Cl)cccc2Cl)o1)c1nc2ccccc2[nH]1	61.9%	83.7%	76%	71.6%	77.3%	6.67% (active)	49.8%	69.7%	73.8%	62.6%
Fc1cc(-c2nnc3sc(-c4ccc(Cl)cc4Cl)nn23)c(Cl)cc1Cl	83%	97.6%	89.7%	97.9%	57.6%	81.5%	86.6%	66.3%	59.6%	72.3%
CSc1ncccc1C(=O)OCC(=O)Nc1oc(C)c2c(C)n[nH]c(=O)c12	99.3%	86.3%	104%	105%	108%	73.4%	84.2%	103%	91.6%	122%
COc1cc(C2CC(c3ccc(N(C)C)cc3)=NN2C(C)=O)cc(OC)c1OC (stereo not given)	31.2%	79.6%	44.2%	47.8%	10.8%	60.7%	-5.66% (active)	51.2%	24.1%	19.2%
CSc1ccc2c(c1)c(CCN)c(C)n2Cc1ccc(Cl)c(Cl)c1	-89.7% (active)	-59.8% (active)	-83% (active)	-78.2% (active)	-70.6% (active)	-91.6% (active)	-76.5% (active)	-77.9% (active)	-76.1% (active)	-75.8% (active)
O=c1ccc(N=Nc2ccc([N+](=O)[O-])cc2)ccc1O	2.17% (active)	16.6%	17.6%	33%	17.8%	47.5%	14%	31.5%	42.3%	16.7%
c1ccc(-c2nc3nonc3nc2-c2ccccc2)cc1	52.4%	69.2%	81.7%	79%	62.8%	78%	49.2%	76.7%	73.8%	82.6%
CCCCCCn1c(-c2ccc(C(=O)O/N=C(\N)c3ccc(OC)cc3)cc2)nc(-c2ccccc2)c1-c1ccccc1	-63.9% (active)	62.6%	69.4%	26.4%	-10.3% (active)	-63% (active)	-59% (active)	-33.9% (active)	-66.8% (active)	-14% (active)
CCOC(=O)c1c(C)oc2ncnc(N3CCN(C(=O)COc4ccc(C(C)(C)C)cc4)CC3)c12	72.5%	66.5%	88.8%	90.8%	91.4%	62.9%	77.9%	86%	99.1%	76.9%
CCCCCCCCCCCCCCCCCC1OCC(COC(=O)O[C@]2(CC)C(=O)OCc3c2cc2n(c3=O)Cc3cc4ccccc4nc3-2)O1 (stereo not given in full)	75.4%	75.4%	101%	53%	31.4%	92.6%	82.6%	78.5%	86.7%	79.3%
COc1cc2cc(Oc3ccc(NC(=O)Nc4ccc(Cl)c(C(F)(F)F)c4)cc3)c(C)nc2cc1OCCN1CCOCC1	10.5%	34.9%	61.1%	27.6%	8.67% (active)	20.5%	20.7%	12.7%	29.2%	-28.3% (active)
O=C(Nc1ccc(Cl)cc1F)c1cc(Cl)ccc1O	-20% (active)	-9.16% (active)	-11.1% (active)	7.55% (active)	-5.39% (active)	-21.7% (active)	-3.15% (active)	7.91% (active)	-0.322% (active)	22.2%
Cc1nc2ccccc2n1CC1C(=O)NC(=O)NC1=O	102%	114%	95.5%	105%	111%	97.8%	94.4%	96.4%	103%	115%
C/C(=C\C(=O)c1ccc(Cl)cc1)c1ccc(Cl)cc1	83.9%	90.9%	84.9%	88.1%	100%	72.8%	87.8%	95.2%	108%	97.5%
Cc1ccccc1C(=O)NN	104%	113%	90.6%	93.3%	115%	80.6%	92%	89.2%	112%	110%
O=C1/C(=C/c2ccc(F)cc2)Sc2c(Br)cccc21	50%	79.4%	72.6%	69.1%	93.6%	-3.06% (active)	70.9%	68.9%	100%	105%
Cc1c(C(=O)NCCN2CCOCC2)cn2ncnc(Oc3ccc(NC(=O)Nc4ccc(Cl)c(C(F)(F)F)c4)cc3)c12	13.9%	34.2%	73.8%	20.5%	3.24% (active)	7.32% (active)	5.61% (active)	13.4%	12.3%	-25.4% (active)
CC(=O)OC[C@H]1OC(Sc2sc(C(=O)c3ccc(C)cc3)c(N)c2-c2nc3ccccc3s2)[C@H](OC(C)=O)[C@@H](OC(C)=O)[C@@H]1OC(C)=O (stereo not given in full)	56.1%	30.3%	81.3%	61.5%	43.7%	58.8%	82.1%	81.9%	47.4%	92.2%
O=C(Cc1ccc2c(c1)OCCO2)Nc1nc2ccc(F)cc2s1	87.1%	104%	105%	93.4%	103%	109%	87.2%	102%	104%	124%
Cc1nc2ccccc2c(/C=C/c2ccccc2)c1C(=O)/C=C/c1ccc(C(F)(F)F)cc1	-33.6% (active)	-42.2% (active)	2.79% (active)	-21.9% (active)	-71.6% (active)	-64.8% (active)	-1.91% (active)	75.3%	-76.4% (active)	-25.7% (active)
C=C1CC[C@H](C(C)C)[C@@H]2[C@H]1[C@H]1CC(=C)[C@@H](O)CC[C@@](C)(O)[C@@H]2O1	81.6%	95.2%	95.4%	84.3%	108%	86.3%	89.5%	86.2%	82.6%	117%
CCc1ccc(Oc2c(-c3ccc(OCc4ccc(Cl)cc4)cc3O)nn(C)c2C(F)(F)F)cc1	-14.2% (active)	6.86% (active)	13.6%	-35.2% (active)	-20% (active)	-25.3% (active)	-33.5% (active)	3.73% (active)	-37% (active)	-75.2% (active)
